Measured values reported in publication PMC7862700, “An all-to-all approach to the identification of sequence-specific readers for epigenetic DNA modifications on cytosine”.

How the values were obtained:
Assay in all cases: DAPPL (digital affinity profiling via proximity ligation, sequencing); 10 mM Tris-HCl pH 7.5, 50 mM NaCl, 1 mM DTT, 4% glycerol, room temperature, 30 min; GST-TFs on glutathione beads, 16-mer random dsDNA library, 0.1% formaldehyde crosslink after washing; high values mean tight binding
Settings in all cases: protein: recombinant; tags: N-terminal GST; dsDNA, one strand shown
ETV2 = molecular target: T1, ETV2 (Homo sapiens, UniProt O00321 1-342)
T1 sequence: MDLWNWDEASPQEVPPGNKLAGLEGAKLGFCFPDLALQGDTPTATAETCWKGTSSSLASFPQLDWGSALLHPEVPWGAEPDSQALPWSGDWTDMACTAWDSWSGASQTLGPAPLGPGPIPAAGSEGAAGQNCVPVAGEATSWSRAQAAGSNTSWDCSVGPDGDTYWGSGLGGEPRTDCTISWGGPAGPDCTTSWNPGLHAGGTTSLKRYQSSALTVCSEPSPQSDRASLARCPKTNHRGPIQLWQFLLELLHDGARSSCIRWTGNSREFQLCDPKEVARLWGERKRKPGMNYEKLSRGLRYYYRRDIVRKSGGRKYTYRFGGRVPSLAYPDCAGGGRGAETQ
Summary of the method: (§1)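 A tag-only sample was pooled with DNA-barcoded human transcription factors that had been expressed in yeast as GST fusions and captured on glutathione beads. The pools were incubated for 30 min at room temperature with 200 nmole of a random double-stranded 16-mer DNA library in Tris/NaCl/DTT/glycerol buffer, then washed, crosslinked with 0.1% formaldehyde, proximity-ligated (BsaI/T4 ligase, 1 h, 37 °C), PCR-amplified and sequenced on an Illumina NextSeq500. Binding signal is each hexamer's read frequency for a factor divided by its frequency for the tag-only sample.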

ELF3 = molecular target: T2, ELF3 (Homo sapiens, UniProt P78545 1-371)
T2 sequence: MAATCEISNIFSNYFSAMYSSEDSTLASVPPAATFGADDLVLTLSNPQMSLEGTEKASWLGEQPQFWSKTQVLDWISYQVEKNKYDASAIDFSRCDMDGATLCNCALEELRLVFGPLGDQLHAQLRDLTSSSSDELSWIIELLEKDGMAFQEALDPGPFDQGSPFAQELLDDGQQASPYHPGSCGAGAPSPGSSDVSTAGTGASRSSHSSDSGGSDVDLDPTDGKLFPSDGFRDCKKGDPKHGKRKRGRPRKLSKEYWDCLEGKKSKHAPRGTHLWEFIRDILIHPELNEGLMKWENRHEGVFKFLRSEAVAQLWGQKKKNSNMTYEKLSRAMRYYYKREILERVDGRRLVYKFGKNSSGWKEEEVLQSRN
Summary of the method: as §1

ETV1 = ETV1 (Homo sapiens, UniProt P50549 1-477)
Summary of the method: as §1

ERF = molecular target: T3, ERF (Homo sapiens, UniProt P50548 1-548)
T3 sequence: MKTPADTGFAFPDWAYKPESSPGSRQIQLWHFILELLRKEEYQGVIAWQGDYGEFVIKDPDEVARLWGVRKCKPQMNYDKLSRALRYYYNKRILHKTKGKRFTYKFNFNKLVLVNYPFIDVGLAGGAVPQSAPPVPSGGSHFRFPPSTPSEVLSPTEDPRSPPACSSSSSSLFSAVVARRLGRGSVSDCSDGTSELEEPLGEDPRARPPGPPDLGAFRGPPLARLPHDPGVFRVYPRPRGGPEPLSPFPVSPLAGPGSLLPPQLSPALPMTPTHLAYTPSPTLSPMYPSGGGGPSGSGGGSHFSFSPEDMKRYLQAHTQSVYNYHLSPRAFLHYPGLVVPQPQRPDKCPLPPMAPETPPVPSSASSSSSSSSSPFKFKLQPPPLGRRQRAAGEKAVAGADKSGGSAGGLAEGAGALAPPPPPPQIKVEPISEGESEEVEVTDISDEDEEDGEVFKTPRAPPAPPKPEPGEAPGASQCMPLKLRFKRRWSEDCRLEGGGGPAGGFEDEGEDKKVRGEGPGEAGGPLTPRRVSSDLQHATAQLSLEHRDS
Summary of the method: as §1

ETV3L = molecular target: T4, ETV3L (Homo sapiens, UniProt Q6ZN32 1-361)
T4 sequence: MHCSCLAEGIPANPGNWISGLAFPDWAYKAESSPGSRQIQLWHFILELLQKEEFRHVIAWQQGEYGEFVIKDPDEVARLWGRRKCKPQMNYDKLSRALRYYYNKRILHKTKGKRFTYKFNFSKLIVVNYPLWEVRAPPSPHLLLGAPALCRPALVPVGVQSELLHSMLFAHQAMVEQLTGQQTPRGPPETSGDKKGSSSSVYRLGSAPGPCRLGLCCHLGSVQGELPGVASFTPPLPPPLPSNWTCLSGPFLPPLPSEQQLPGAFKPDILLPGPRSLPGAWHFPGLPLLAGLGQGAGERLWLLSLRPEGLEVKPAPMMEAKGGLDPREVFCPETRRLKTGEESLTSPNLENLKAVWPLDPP
Summary of the method: as §1

ETS2 = molecular target: T5, ETS2 (Homo sapiens, UniProt P15036 1-469)
T5 sequence: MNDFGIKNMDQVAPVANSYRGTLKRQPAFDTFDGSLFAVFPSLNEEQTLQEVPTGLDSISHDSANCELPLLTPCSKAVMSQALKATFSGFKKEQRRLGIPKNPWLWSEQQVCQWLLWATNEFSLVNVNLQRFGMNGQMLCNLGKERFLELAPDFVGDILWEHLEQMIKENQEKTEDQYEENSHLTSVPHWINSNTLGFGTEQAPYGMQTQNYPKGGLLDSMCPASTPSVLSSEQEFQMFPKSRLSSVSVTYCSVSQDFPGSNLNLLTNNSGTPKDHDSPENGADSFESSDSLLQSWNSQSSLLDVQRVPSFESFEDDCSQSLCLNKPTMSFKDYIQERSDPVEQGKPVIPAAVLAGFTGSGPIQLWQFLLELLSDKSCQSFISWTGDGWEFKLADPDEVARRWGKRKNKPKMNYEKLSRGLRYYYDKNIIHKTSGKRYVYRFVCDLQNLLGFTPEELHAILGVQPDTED
Summary of the method: as §1

SPDEF = molecular target: T6, SPDEF (Homo sapiens, UniProt O95238 1-335)
T6 sequence: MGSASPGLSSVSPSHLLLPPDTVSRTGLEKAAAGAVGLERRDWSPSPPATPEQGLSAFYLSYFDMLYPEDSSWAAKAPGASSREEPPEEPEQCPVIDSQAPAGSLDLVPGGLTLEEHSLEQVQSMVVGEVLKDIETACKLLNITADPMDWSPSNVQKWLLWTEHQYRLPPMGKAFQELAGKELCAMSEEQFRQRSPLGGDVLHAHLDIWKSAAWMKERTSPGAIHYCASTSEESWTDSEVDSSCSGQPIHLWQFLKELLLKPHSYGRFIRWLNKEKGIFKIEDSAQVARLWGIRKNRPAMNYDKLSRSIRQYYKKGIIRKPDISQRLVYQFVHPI
Summary of the method: as §1

ETV7 = molecular target: T7, ETV7 (Homo sapiens, UniProt Q9Y603 1-341)
T7 sequence: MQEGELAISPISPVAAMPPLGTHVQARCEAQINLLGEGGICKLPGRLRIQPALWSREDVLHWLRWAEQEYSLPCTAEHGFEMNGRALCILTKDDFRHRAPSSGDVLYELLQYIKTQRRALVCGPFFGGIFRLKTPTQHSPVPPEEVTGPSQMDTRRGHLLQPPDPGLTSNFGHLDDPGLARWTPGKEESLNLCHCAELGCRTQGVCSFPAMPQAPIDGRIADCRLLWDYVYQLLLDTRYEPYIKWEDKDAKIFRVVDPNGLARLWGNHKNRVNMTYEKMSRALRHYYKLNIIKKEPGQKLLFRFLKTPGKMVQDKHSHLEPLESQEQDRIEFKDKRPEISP
Summary of the method: as §1

ETV3 = molecular target: T8, ETV3 (Homo sapiens, UniProt P41162-2 1-143)
T8 sequence: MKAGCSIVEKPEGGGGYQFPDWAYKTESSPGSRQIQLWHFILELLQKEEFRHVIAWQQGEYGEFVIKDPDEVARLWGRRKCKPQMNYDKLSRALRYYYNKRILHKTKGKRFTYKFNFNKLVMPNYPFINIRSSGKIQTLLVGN
Summary of the method: as §1

ETV6 = ETV6 (Homo sapiens, UniProt P41212 1-452)
Summary of the method: as §1

Sequence of ETV6 (P41212 whole entry): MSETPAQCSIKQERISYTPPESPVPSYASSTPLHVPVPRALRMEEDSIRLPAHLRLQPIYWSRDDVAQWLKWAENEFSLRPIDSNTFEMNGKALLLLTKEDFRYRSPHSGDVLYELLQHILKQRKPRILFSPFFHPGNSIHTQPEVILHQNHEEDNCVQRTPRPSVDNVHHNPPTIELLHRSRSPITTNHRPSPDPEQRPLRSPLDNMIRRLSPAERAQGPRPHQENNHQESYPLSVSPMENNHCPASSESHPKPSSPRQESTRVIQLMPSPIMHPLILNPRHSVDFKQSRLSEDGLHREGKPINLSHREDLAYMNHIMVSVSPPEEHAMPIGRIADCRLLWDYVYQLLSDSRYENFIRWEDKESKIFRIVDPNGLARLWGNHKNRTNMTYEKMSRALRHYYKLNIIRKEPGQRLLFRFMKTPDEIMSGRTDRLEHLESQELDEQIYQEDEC
Sequence of ETV1 (P50549 whole entry): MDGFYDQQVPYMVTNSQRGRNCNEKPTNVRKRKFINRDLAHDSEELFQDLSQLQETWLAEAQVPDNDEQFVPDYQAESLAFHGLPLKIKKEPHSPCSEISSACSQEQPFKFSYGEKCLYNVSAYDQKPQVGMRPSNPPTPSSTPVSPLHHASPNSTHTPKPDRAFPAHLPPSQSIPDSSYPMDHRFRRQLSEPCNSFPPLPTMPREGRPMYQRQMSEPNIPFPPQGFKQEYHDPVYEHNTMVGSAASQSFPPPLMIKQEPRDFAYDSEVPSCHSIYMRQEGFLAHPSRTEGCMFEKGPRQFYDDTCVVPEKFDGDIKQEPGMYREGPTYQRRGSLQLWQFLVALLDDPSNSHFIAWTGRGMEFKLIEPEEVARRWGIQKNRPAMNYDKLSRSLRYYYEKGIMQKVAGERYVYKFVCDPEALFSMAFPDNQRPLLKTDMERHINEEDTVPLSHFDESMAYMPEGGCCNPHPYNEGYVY

## TATGTC
ETV2
  binding signal: 1.02 fold enrichment (6-mer frequency, TF over GST control)
ELF3
  binding signal: 1.06 fold enrichment (6-mer frequency, TF over GST control)
ETV1
  binding signal: 1.05 fold enrichment (6-mer frequency, TF over GST control)
ERF
  binding signal: 1.08 fold enrichment (6-mer frequency, TF over GST control)
ETV3L
  binding signal: 1.16 fold enrichment (6-mer frequency, TF over GST control)
ETS2
  binding signal: 1.13 fold enrichment (6-mer frequency, TF over GST control)
SPDEF
  binding signal: 1.14 fold enrichment (6-mer frequency, TF over GST control)
ETV7
  binding signal: 1.06 fold enrichment (6-mer frequency, TF over GST control)
ETV3
  binding signal: 1.13 fold enrichment (6-mer frequency, TF over GST control)
ETV6
  binding signal: 1.07 fold enrichment (6-mer frequency, TF over GST control)
